Screening results deposited in PubChem BioAssay by several laboratories.
D1 mod = D1 CRE-luciferase signal change, two-sided – cell-based, HEK293 D1, dopamine EC30, D1 allosteric modulator project, primary screen; D(1A) dopamine receptor (Homo sapiens), P21728; dopamine EC30 potentiation; actives deviate in either direction; B-score at 10 µM; actives 5.9% (n = 58,000);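 active means luminescence count or its row- and column-corrected plate score outside the 99.7% band of the plate's sample wells, on either side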
Target sequence (P21728 whole entry, looked up): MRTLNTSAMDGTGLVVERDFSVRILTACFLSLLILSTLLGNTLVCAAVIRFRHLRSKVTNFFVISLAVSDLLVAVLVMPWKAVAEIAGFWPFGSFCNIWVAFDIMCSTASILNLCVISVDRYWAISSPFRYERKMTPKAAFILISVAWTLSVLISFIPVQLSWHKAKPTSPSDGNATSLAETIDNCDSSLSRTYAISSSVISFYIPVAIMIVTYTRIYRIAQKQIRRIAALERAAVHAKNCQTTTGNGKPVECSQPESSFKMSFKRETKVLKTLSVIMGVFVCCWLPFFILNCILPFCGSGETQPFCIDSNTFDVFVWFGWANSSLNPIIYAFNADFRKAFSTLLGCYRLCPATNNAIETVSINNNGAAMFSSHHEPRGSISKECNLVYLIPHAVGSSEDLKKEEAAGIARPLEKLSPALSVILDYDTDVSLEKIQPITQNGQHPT
FXIa inh mix = FXIa protease inhibitors in compound pools, primary screen, biochemical, 10-compound mixtures | purified FXIa, fluorogenic substrate, pooled mixtures | inhibition, % at 5 µM | actives 0.19% (n = 62,000) | AID 680, 2007;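 further: each value is inhibition by a whole ten-compound pool holding the compound; 0% = enzyme with no mixture and 100% = wells lacking enzyme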
hDAT+cocaine = changed hDAT dopamine uptake under cocaine IC80, either direction, primary screen, cocaine antagonist project, cell-based, LLC-PK1 hDAT, [14C]-dopamine uptake, MLSMR; Sodium-dependent dopamine transporter (Homo sapiens), Q01959; LLC-PK1 hDAT cells, [14C]-dopamine uptake with cocaine IC80; actives deviate in either direction; B-score at 10 µM; actives 1.3% (n = 110,000); AID 449768, 2010;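 active means Z score or B-score, a plate-position-corrected score, falls beyond the plate's 99.7% confidence bounds, in either direction; inactive means both scores lie inside the 99.7% bounds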;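 further: scored against the spread of the other compound wells on the same plate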
M1 antagonist = antagonists of rat M1 muscarinic receptor. Muscarinic acetylcholine receptor M1 (Rattus norvegicus), P08482. CHO-M1 cells, Fluo-4 calcium, ACh EC80 antagonist mode; stronger effect = lower value. B-score at 10 µM. actives 3.4% (n = 64,000);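 active means calcium fluorescence response, raw or row-and-column corrected B-score, differing from the plate sample mean either way at a set confidence level, mostly lower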
M1 ag = M1 muscarinic receptor agonists, primary screen, CHO-M1 cells, Fluo-4 calcium, agonist mode; AID 626, 2007; Fluo-4 calcium fluorescence; stronger effect = higher value; B-score at 10 µM; actives 3% (n = 64,000); Muscarinic acetylcholine receptor M1;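 active means fluorescence rise, raw or as B-score row- and column-corrected plate score, outside the 99.7% band of its plate's samples, either direction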
FXIIa mix inh = human factor XIIa inhibitors, primary screen, biochemical, pooled compound mixtures, fluorogenic substrate. purified FXIIa. inhibition, % at 5 µM. actives 0.2% (n = 62,000). AID 684, 2007;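 further: 0% = enzyme without compound and 100% = no enzyme blank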
* marks the source's active call; other numbers are inactive results; . = no result shown. Rows were chosen to be rich in hits. Some 7.4% of all compounds tested hit in one or more screens of this group. Unless noted, no stated cut-off is given here; in the data, active means inhibition above about 20% (passing the limit was not always enough); inactive means the rest.

SMILES	D1 mod	FXIa inh mix	hDAT+cocaine	M1 antagonist	M1 ag	FXIIa mix inh
O=C(Cn1nnc(-c2ccccc2)n1)Nc1ccc2c(c1)OCO2	.	.	0.01	.	.	.
Cn1c(NC(=O)C(C)(C)Oc2ccc(Cl)cc2)cc(=O)n(C)c1=O	0.00019	5	0.14	-0.032	-0.45	-8
Cc1ccc(-c2nnc3c4ccccc4c(C)nn23)cc1S(=O)(=O)N1CCN(C)CC1	9.9*	-4	.	-0.36	2	38
O=C(NS(=O)(=O)c1ccccc1)c1ccccc1O	0.02	8	-0.097	-0.15	-1.1	-4
Clc1ccc(Oc2nc(Oc3ccc(Cl)cc3)nc(N3CCOCC3)n2)cc1	.	6	0.69	.	.	0
Cc1onc(-c2ccccc2)c1C(=O)NCC1CCCO1 (stereo not given)	-0.022	7	-0.38	-0.047	-0.31	1
CC(=O)NC1(C(F)(F)F)C(=O)Nc2c1c(=O)n(C)c(=O)n2C (stereo not given)	-0.11	.	-0.34	0.22	0.26	.
Cc1nn(CC(N)=O)c(=O)c2ccccc12	.	.	-0.4	-0.36	0.11	.
Cc1cccc(NC(=O)C2CCCN2S(=O)(=O)c2cccc3cccnc23)c1 (stereo not given)	0.72	7	1.2	0.74*	0.72	3
c1ccc2c(c1)OCC(c1nn3c(Cn4nnc5ccccc54)nnc3s1)O2 (stereo not given)	0.32	4	0.78	-0.25	-3.2*	-1
CCS(=O)(=O)N1CCN(C(=O)CC(C)C)CC1	.	-23	2	0.018	0.11	-9
CCOc1ccc(Cl)cc1S(=O)(=O)N1CCCC1	-1.5	8	0.41	0.017	-0.86	-5
COc1ccc(-c2nnn(CC(=O)c3ccc4c(c3)OCCO4)n2)cc1OC	-0.055	20*	-0.37	-0.035	-0.58	3
COc1ccc2c(=O)c(-c3nc(C)cs3)coc2c1	-5.9*	.	0.027	0.91	1.1	.
O=C(COc1ccc2ccccc2c1)Nc1cccc2cccnc12	.	.	-7.6*	.	.	.
CCc1cc(=O)oc2cc(OC(C)C(=O)O)c(Cl)cc12 (stereo not given)	-4.2*	-2	-0.48	.	.	2
O=C(CCCCCN1C(=O)CCC1=O)Nc1ccc(Cl)c(C(F)(F)F)c1	.	.	-1	.	.	.
CCNC(=S)NNC(=O)c1cccc(Br)c1	.	.	-0.8	.	.	.
Cc1cccc(CSc2ncnc3c2cnn3Cc2ccccc2)c1	.	.	0.53	.	.	.
CC1CCN(CC(O)COc2cccc(F)c2)CC1 (stereo not given)	-2.3	2	-0.77	-0.69	0.017	8
COc1ccc2nc(NCCCNC(=O)c3cc(OC)c(OC)c(OC)c3)c(C#N)cc2c1	0.094	7	0.012	-0.79	15*	4
O=C(CC1SC2=NCCN2C1=O)Nc1ccccc1 (stereo not given)	-1.3	.	0.044	0.22	0.43	.
CCCOC1(NC(=O)c2ccccc2)C(C)=CC(=O)C=C1C	-3.2*	11	0.64	0.63	0.087	9
COC(=O)[C@H](C)NC(=O)Nc1ccc(S(N)(=O)=O)cc1	0.29	1	0.56	1.6*	0.41	0
Nc1nc(N2CCOCC2)nc(N(c2ccccc2)c2ccccc2)n1	1.1	2	1.8	0.44	-0.23	-2
SMILES	D1 mod	FXIa inh mix	hDAT+cocaine	M1 antagonist	M1 ag	FXIIa mix inh
O=c1c2c3nc4ccccc4nc3n(-c3ccc4c(c3)OCCO4)c2ncn1CC1CCCO1 (stereo not given)	1.9	13	.	-1.8*	-0.013	6
Cc1cc(N2CCN(c3ccccc3)CC2)nc(-n2nc(C)cc2C)n1	-2.6	-4	0.37	-0.01	1.6	5
COc1ccc(NC(=O)CSc2nnc(-c3ccoc3C)n2CCc2ccccc2)cc1	0.18	-1	4.2*	1.2	1.1	3
CCOC(=O)C1=C(c2ccccc2)Nc2c(c(=O)n(C)c(=O)n2C)C1c1ccc(O)c(OC)c1 (stereo not given)	.	.	1.7	.	.	.
COc1ccc(N2CCN(C(c3ccccc3)c3nnnn3Cc3ccc(F)cc3)CC2)cc1 (stereo not given)	-0.52	4	0.29	-0.029	-0.47	2
Fc1cccc(F)c1CSc1nc2ccccc2[nH]1	.	.	0.044	.	.	.
CCc1nc(NCCN2CCOCC2)c2oc3ccccc3c2n1	3.2*	-5	-0.074	-0.32	-0.056	-1
COCCNC(=O)C1Nc2ccc(OC(F)(F)F)cc2C2C=CCC12 (stereo not given)	.	.	0.17	.	.	.
CCOC(=O)C(NC(C)=O)(Nc1cccc(F)c1)C(F)(F)F (stereo not given)	-6.4*	-10	0.33	0.21	-0.013	3
Cn1c2c(c(=O)n(C)c1=O)C(C(F)(F)F)(C(F)(F)F)N=C(c1ccc(Cl)cc1)N2	.	.	-3.1*	.	.	.
CCCCn1nc(C(=O)N[C@@H](CCSC)c2nc3ccccc3[nH]2)c2ccccc2c1=O	.	.	0.089	.	.	.
CN=C(Nc1ccccc1OC)SC1CC(=O)N(c2ccc(C(=O)OC)cc2)C1=O (stereo not given)	.	.	2.4*	.	.	.
Cc1c(C(=O)NCc2cccnc2)sc2nc(-c3ccc(F)cc3)cn12	-5.8*	2	1	-0.91	1.1	-10
COc1ccc(CCN2CC(C(=O)O)CC2=O)cc1 (stereo not given)	-1.2	7	-0.43	0.71	-0.23	-1
COC(=O)c1ccccc1NC(=O)CC(NCc1ccccc1)C(=O)O (stereo not given)	2.4*	14	0.2	-0.22	-0.43	-1
NC(=O)CSc1nnc(C2CC2)n1-c1ccccc1	.	.	-9.3*	.	.	.
CN1CCN(S(=O)(=O)c2ccc(-c3ccc(Cl)cc3)cc2)CC1	-4.9*	16	0.54	0.82	-0.051	1
CS(=O)(=O)c1ccc2nc(NC(=O)c3cccs3)sc2c1	-5.7*	7	0.28	0.0092	-1.2	-5
COc1ccc(C(=O)Nn2c(SCC(=O)NCc3ccco3)nc3ccccc3c2=O)cc1	-9.3*	-1	0.54	-0.45	-1.1	7
N#CC1=C(N)C(C#N)(C#N)C2(C(=O)Nc3ccccc32)C2CCCC=C12 (stereo not given)	-6.2*	6	0.67	.	.	-7
Fc1ccc(OCc2nn3cnnc3s2)cc1	-4*	1	-0.068	.	.	2
CC(=O)n1cc([C@@H]2C=C(C(=O)NCc3ccccc3)O[C@H](OCc3ccc(CO)cc3)C2)c2ccccc21	.	.	2.2*	.	.	.
Cc1cc(C)nc(SCc2nnc(SCC(=O)N3CCCc4ccccc43)o2)n1	-0.0028	1	3.3*	0.66	-0.24	5
O=C(CCS(=O)(=O)c1cccs1)N1CCCC1	0.73	9	-0.72	-0.48	-0.41	9
COc1ccccc1N1CCN(CCC(=O)Nc2ccc3c(c2)OCO3)CC1	-2.2*	-4	-0.78	.	.	3
CCOC(=O)c1nc(NCc2cccnc2)c2ccccc2n1	2.7*	1	-0.45	0.25	0.42	2
COC(=O)c1cc2ccsc2n1CC(=O)Nc1cc(C)cc(C)c1	0.93	2	-1.2	0.099	-1.4	9
